The list is not random: actives were taken first. Their share in the collection is about 9.2%.
HPGD block – blocks human HPGD enzyme activity. P15428. Potency, µM, most hits filed as inhibitors. 4.3% of 150,000 active. purified HPGD, NADH fluorescence kinetic, PGE2 substrate
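20 nM HPGD preincubated 15 min at room temperature with compound in 50 mM Tris-HCl pH 8, 0.01% Tween 20. Started with 1 mM NAD+ and 30 uM prostaglandin E2; NADH fluorescence (360/450 nm) read 5 times over 30-s intervals, last minus first.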
ALDH1A1 block – inhibitors of human aldehyde dehydrogenase 1A1; P00352; Purified ALDH1A1, NADH fluorescence, propionaldehyde substrate; Potency, µM (top dose mostly 75.3 µM), actives largely listed as inhibitors; 7.3% of 220,000 active
LMNA splice mod – LMNA splicing modulation | Potency, µM (titrated, usually from 46.1 µM), most hits filed as inhibitors | 0.01% of 200,000 active | HeLa LMNA splicing GFP/RFP minigene ratio, 48 h; active = well fitted inhibition curve with a large enough effect in the signal ratio, with a control signal flat, not every such curve was filed as active; inconclusive = small, poorly fitted or top-dose-only effect, or effect the other way, or a change in a side signal; the % refers to the signal ratio
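Read-out is the ratio of GFP to DsRed2 object intensity, acquired by 488 nm laser-scanning cytometry on HeLa lamin A-EGFP minigene reporter cells. Compound incubation 48 hrs at 37 °C in Opti-MEM with 2% FBS; DMSO 0.5% final.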
HttQ103 aggreg – reduces HttQ103-GFP aggregates in PC12 cells; Potency, µM (doses to about 46.1 µM), hits mostly inhibitors; 1.1% of 220,000 active; AID 1688; PC12 HttQ103-GFP aggregates, Acumen cytometry, 40 h; active = well fitted curve in the direction sought with a large enough effect; inconclusive = small, poorly fitted or top-dose-only effect, or another doubt; inactive = no such curve, though single readings can be large; an effect the other way counts as inactive or inconclusive; also: nearly all actives have a fitted effect of over 60% in size
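Multiplexed with ATP-based cell death, this channel scores GFP aggregates in PC12 cells expressing inducible HTTex1-Q103-GFP. Induction used 100 nM tebufenozide; compounds were tested in concentration series.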
HTT cytoprotect – Huntington cell model cytoprotection by ATP luminescence | PC12 HTT-Q103 induced, cytoprotection, ATP luminescence, 40 h | Potency, µM (doses to about 56.4 µM), hits mostly activators | 0.14% of 230,000 active; active = well fitted curve in the direction sought with a large enough effect; inconclusive = small, poorly fitted or top-dose-only effect, or another doubt; inactive = no such curve, though single readings can be large; an effect the other way counts as inactive or inconclusive; also: nearly all actives have a fitted effect of over 45% in size
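Readout: ATPlite luminescence (ATP level). Model: stable PC12, inducible Htt exon1 Q103-GFP. Inducer: tebufenozide, 100 nM final. Compounds: dose series. No G418 in medium.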
KDM4E inh – JMJD2E (human) inhibition; Potency, µM (highest dose often 57.1 µM), hits mostly inhibitors; 1.6% of 230,000 active; AID 2147; B2RXH2; JMJD2E catalytic domain, FDH-coupled NADH fluorescence (FDH is formaldehyde dehydrogenase); also: nearly all actives have a fitted effect of over 50% in size
Target sequence (B2RXH2 1-337 limits assumed): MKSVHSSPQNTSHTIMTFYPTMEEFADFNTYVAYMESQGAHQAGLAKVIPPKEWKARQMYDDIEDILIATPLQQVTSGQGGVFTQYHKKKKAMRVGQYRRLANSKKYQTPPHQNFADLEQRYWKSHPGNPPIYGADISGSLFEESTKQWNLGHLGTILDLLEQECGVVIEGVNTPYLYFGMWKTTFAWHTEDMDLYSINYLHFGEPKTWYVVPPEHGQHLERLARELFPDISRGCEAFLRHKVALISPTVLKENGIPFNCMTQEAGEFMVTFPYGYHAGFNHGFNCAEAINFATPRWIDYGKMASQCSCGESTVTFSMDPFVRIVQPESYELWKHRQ
Hits are given with their value; i = inactive; ? = inconclusive; nt = not tested or not shown; [ ] = dose if it differs, or a comment. Unless noted, calls follow the shape of the dose curve; as a rule, active = well fitted inhibition curve with a large enough effect (not every such curve was filed as active); inconclusive = small, poorly fitted or top-dose-only effect, or another doubt; inactive = no such curve, though single readings can be large or run the other way.

SMILES	HPGD block	ALDH1A1 block	LMNA splice mod	HttQ103 aggreg	HTT cytoprotect	KDM4E inh
COc1cccc(-c2csc(N3CCN(S(=O)(=O)c4ccc(F)cc4)CC3)n2)c1	i	i	i	i	i[10 µM]	i
CC(C)[C@H](NC(=O)c1ccco1)C(=O)OCC(=O)N1CC(=O)Nc2ccccc21	nt	14.1µM	i	i	i	i
O=C(CSc1ccc(-c2ccco2)nn1)c1ccccc1	i	8.9µM	i	i	i[10 µM]	?
Cc1ccc(Cn2cccc2/C=N/NC(=S)Nc2ccc(C)cc2)cc1	nt	i	i	i	i	i
Cc1cnc(C(=O)Nc2ccccc2-n2cccc2)cn1	i	16µM	i	i	i[1.9 µM]	i
Nn1cnn(Cc2ccccc2)c1=S	20µM	25µM	i	i	i[10 µM]	i
Cc1ccc(N=Nc2c(N)[nH]n3c(=O)cc(-c4ccccc4)nc23)cc1	i	i	i	?	i	i
COc1cccc(NC(=O)COC(=O)CCCc2c[nH]c3ccccc23)c1	i	i	i	i	i	i
CCOC(=S)SSC(=S)OCC	nt	nt	nt	i	i	nt
CCOc1cccc(=O)c2c(C)n(CC(=O)c3ccccc3)c(C)c12	nt	8.9µM	nt	i[9.22 µM]	i[10 µM]	i
CCN(CC)CCCNC(=O)c1ccc(N2CCCCC2)c(NS(=O)(=O)c2ccc(C)cc2)c1	nt	14.1µM	nt	?	i	?
COC(=O)C1CCN(c2csc3ccc(Cl)cc3c2=O)CC1	nt	nt	i	nt	nt	nt
O=c1[nH]c(CSc2nnnn2-c2ccccc2)nc2ccccc12	nt	i	i	i	i	?
O=C(O)CCc1ccc(-c2cccs2)o1	22µM	1µM	i	i	i	?
CCO[Si](CCCN)(OCC)OCC	i	i	nt	nt	i	nt
Cc1nn(C(C)(C)C)c(N)c1-c1ccccc1	28µM	i	i	i	nt	i
COCCN1CN(S(=O)(=O)c2ccc(Cl)cc2)c2nc3ccccc3nc21	i	23.8µM	i	i	i	?
N#CCCCS(=O)(=O)c1nnnn1-c1ccc(Br)cc1	i	20µM	nt	nt	i	i
COC(=O)c1[nH]c2cccc(OC)c2c1NC(=O)C(C)N1CCC(C)CC1 (stereo not given)	?	?	i	i[9.22 µM]	i	?
CS/C(N)=N/N=C/c1c(O)ccc2ccccc12	nt	nt	nt	i[9.22 µM]	i[10 µM]	i
COc1ccc2c(c1OC)C(=O)N1c3ccccc3N=C(c3ccc([N+](=O)[O-])cc3)CC21 (stereo not given)	35µM	10µM	i	i	i[10 µM]	i
CCN(CC(=O)Nc1ccc2c(c1)OCCO2)Cc1cc(=O)n2ccsc2n1	nt	20µM	nt	i	i	?
COCCCn1c(SCC(=O)n2c(C)c(C)c3ccccc32)nnc1-c1ccoc1C	i	25.1µM	i	i	i[10 µM]	i
COc1ccc2cc(C(=O)C3CCCN(C(=O)CCc4cnn(C)c4)C3)ccc2c1 (stereo not given)	nt	?	nt	i[9.22 µM]	i[10 µM]	?
Cc1cc(C(=O)NC2CCCCC2)c(C)n1-c1ccc(F)cc1	4.5µM	14µM	i	i	i[1.9 µM]	i
SMILES	HPGD block	ALDH1A1 block	LMNA splice mod	HttQ103 aggreg	HTT cytoprotect	KDM4E inh
Cc1cc(C)n(CCc2nc3c4ccccc4nc(SCc4ccc(F)cc4)n3n2)n1	nt	nt	i	nt	nt	nt
O=C(O)c1cc2c(cc1S(=O)(=O)O)[C@H]1[C@@H]([C@H]3[C@H]2[C@@]2(Cl)C(Cl)=C(Cl)[C@]3(Cl)C2(Cl)Cl)[C@]2(Cl)C(Cl)=C(Cl)[C@@]1(Cl)C2(Cl)Cl	nt	nt	nt	nt	i[10 µM]	nt
CCCCCCN(C(=O)CCCCCN1C(=O)NC(C2CC2)C(C(=O)OCc2ccccc2)=C1C)C(C(=O)NCCCC)c1ccc(OCC(=O)OC)c(C(=O)OC)c1 (stereo not given)	i	12.6µM	nt	nt	i	i
CCCCCc1c(C)nc(NCc2ccccc2)[nH]c1=O	i	i	?	32µM	i[0.074 µM]	i
O=C(O)COc1cccc2nsnc12	?	?	i	i	i	20µM
S=c1[nH]nc(C(c2ccccc2)C2CCCCC2)o1 (stereo not given)	nt	nt	nt	i[9.22 µM]	i[10 µM]	i
Cc1onc(CO)c1C(=O)Nc1nccs1	nt	i	nt	i	i	i
COCCCNC(=S)NCCc1ccc(F)cc1	nt	i	nt	i	i	i
COc1cccc(CNc2ncnc3onc(-c4ccc(F)cc4)c23)c1	nt	nt	i	nt	nt	nt

Compound activity deposited in PubChem BioAssay by National Center for Advancing Translational Sciences (NCATS).
